These results are taken from the supplement of paper PMC3484114.

± gives the standard deviation.

The experiment has as its system OVCAR-3-derived ovarian cancer stem-like cells (spheroids). Kind of experiment: cell growth relative to untreated control; higher = more growth (less inhibition). Conditions: 2.29 µM; 96 h. The method, boiled down: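 After trypsin dissociation, OVCAR-3 spheroid-derived stem-like cells were placed in ultra-low attachment 96-well plates at 50,000 cells/mL in stem cell medium and preincubated for 24 h. Treatment at 2.29 uM followed for 96 h at 37°C, 5% CO2, with 4 replicate wells per compound. A 4 h TOX8 resazurin fluorescence read (ex 560/em 590 nm) gave viability, from which percent growth relative to untreated wells was derived after blank subtraction and Grubbs outlier removal.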
On to `O=C(c1ccccc1)C1OC12C(=O)Nc1c(Cl)cc(Cl)cc12` (centres undefined), for which the cell growth was found to be 94.6 ± 19%.
With `Cc1ccc(NC(=O)c2cccc([N+](=O)[O-])c2O)c(C)c1`, the cell growth turned out to be 110 ± 19%.
The figure for `CC(C)(C)CC(C)(C)NCC(O)COc1ccc(C(C)(C)c2ccc(OCC(O)CNC(C)(C)CC(C)(C)C)cc2)cc1` (centres undefined) is 7.1 ± 2.1%; for `CC(=O)/C(=C\c1cccc([N+](=O)[O-])c1)C(=O)Nc1ccccc1C` it is 81.8 ± 22%; for `CCN(CC)CCNc1ccc2nc(C)n3c4ccc(OC)cc4c(=O)c1c23` it is 34.8 ± 9.9%.
In the case of `Cc1ccc2[c](c1)[Sn]([c]1ccccc1)([c]1ccccc1)[c]1cc(C)ccc1N2C`, the cell growth is 87.8 ± 12%.
Turning to `CC[C@@]1(O)C(=O)OCc2c1cc1n(c2=O)Cc2cc3c(N)cccc3nc2-1`, the cell growth came out at 46.5 ± 11%.
Turning to `C[C@]12C=CC(=O)C=C1[C@@H](F)C[C@H]1[C@@H]3CC[C@](O)(C(=O)CO)[C@@]3(C)C[C@H](O)[C@@]12F`, the cell growth was determined as 80 ± 22%.
The figure for `COc1cc2oc3cc(=O)cc4oc(-c5ccccc5)cc(c2c2c1CCC(c1ccccc1)O2)c43` (centres undefined) is 150 ± 80%.
